In PubChem BioAssay (NCATS):
Inconclusive results are not listed. Activity calls are given as the source filed them. The call rests on the fitted dose curve; in most records, active means well fitted curve in the direction sought with a large enough effect; inconclusive means small, poorly fitted or top-dose-only effect, or another doubt; inactive means no such curve, though single readings can be large; an effect the other way counts as inactive or inconclusive.

Experiments:
[1] = target: N-terminal Xaa-Pro-Lys N-methyltransferase 1 (Homo sapiens) (UniProt Q9BV86); assay: qHTS Assay for Inhibitors of N-terminal methyltransferase 1 (NTMT1): LOPAC validation of the NTMT1 SAHH-coupled ThioGlo3 Assay (AID 1347143); further: nearly all actives have a fitted effect of over 70% in size; further: potency means the concentration at half of the fitted maximal effect; on activity change, negative = inhibition: on the % scale 0 is the no-effect control and ±100 the full control effect
Chain of N-terminal Xaa-Pro-Lys N-methyltransferase 1 (Homo sapiens) (Q9BV86 whole entry, looked up): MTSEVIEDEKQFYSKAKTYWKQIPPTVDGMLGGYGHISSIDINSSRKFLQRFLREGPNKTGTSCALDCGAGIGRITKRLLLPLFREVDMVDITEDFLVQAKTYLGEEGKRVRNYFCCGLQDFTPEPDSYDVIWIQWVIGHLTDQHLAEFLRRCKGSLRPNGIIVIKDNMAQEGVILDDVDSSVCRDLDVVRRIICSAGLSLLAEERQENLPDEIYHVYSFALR
Procedure, shortened: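 Fluorescence read-out (excitation 340nm, emission 450nm) of SAH-derived thiol, measured via SAHH coupling and ThioGlo3, taken immediately and after a 30 min room-temperature reaction, then normalized to the background read. Enzyme: NTMT1 at 125nM; cofactor SAM 100uM in the added reagent.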

[2] = test system: Zika virus NS2B-NS3 protease (unlinked); assay: Optimization of GU AMC qHTS for Zika virus inhibitors: Unlinked NS2B-NS3 protease assay (AID 1347151); further: nearly all actives have a fitted effect of over 80% in size; further: potency means the concentration at half of the fitted maximal effect;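 on activity change, negative = inhibition: series mostly up to about 52 µM; 0% = no-inhibitor control and -100% = no-enzyme control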
Procedure, shortened: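 Fluorescence gain (340/450 nm) over 15 min at room temperature, ~20% conversion, gave percent inhibition fitted to a 4-parameter Hill equation; enzyme was unlinked NS2B-NS3 (25 nM final), pH 8.0 Tris buffer.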

[3] = target: Lysine-specific demethylase 5B (Homo sapiens) (UniProt Q9UGL1); assay: Optimization screen for KDM5B Histone Demethylases FDH coupled qHTS against the LOPAC library (AID 1347166); further: 0% is about no effect
Chain of Lysine-specific demethylase 5B (Homo sapiens) (Q9UGL1 whole entry, looked up): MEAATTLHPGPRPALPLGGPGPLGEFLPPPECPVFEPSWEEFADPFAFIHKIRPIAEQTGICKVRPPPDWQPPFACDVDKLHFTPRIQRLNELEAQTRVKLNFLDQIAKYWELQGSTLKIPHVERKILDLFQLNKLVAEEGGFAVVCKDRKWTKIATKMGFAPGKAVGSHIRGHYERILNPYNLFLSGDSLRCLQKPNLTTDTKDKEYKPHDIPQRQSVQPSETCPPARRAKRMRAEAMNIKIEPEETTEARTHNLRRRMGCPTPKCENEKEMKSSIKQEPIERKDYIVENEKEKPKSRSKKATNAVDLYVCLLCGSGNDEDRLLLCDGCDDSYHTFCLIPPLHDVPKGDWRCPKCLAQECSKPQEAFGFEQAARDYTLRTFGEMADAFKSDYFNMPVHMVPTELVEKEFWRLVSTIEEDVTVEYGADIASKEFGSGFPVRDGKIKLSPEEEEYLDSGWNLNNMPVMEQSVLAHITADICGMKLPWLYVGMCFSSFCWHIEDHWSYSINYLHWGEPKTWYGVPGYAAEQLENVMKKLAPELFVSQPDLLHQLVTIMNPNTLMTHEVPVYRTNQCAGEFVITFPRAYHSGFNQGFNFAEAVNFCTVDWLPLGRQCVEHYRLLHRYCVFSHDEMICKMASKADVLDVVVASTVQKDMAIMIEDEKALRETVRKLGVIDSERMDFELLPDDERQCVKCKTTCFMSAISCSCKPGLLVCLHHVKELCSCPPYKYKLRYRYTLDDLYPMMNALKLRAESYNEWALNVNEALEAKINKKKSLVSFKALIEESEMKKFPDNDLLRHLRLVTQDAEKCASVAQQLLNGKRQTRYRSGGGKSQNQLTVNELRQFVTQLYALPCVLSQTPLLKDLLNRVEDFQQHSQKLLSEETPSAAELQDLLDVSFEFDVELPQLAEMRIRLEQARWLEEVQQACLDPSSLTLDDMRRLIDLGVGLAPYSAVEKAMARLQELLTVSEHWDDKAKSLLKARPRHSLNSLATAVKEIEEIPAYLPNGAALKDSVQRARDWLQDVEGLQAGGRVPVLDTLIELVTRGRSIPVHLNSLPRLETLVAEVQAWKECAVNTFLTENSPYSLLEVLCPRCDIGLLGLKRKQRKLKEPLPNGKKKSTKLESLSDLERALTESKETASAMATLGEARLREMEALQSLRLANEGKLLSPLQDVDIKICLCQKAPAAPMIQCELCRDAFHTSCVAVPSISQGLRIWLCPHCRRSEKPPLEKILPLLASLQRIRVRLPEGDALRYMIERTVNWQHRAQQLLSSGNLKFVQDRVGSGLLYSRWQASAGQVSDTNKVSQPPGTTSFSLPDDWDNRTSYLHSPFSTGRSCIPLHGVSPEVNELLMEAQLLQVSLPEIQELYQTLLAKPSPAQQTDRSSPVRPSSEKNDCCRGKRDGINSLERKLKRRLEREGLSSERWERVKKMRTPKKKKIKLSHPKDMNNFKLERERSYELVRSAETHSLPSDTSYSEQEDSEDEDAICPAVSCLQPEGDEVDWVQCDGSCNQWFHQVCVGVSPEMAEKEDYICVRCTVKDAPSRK
Procedure, shortened: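 KDM5BDeltaAP (200nM final) preincubated 10 min with compound, then 12.5uM H3K4Me3, 25uM a-ketoglutarate, ascorbate, Fe(II), NAD+ and FDH added; 50mM HEPES pH 7.5, 0.01% Tween-20. NADH fluorescence (340/450 nm) change over 30 min, room temperature.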

[4] = qHTS to identify inhibitors of the type 1 interferon - major histocompatibility complex class I in skeletal muscle: primary screen against the NCATS LOPAC collection (AID 1347405);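 further: lytic HiBiT luminescence reporting HLA-B protein level; on the % scale 0 is the no-effect control and ±100 the full control effect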
Procedure, shortened: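 Immortalized human C25cl48 myoblasts with HiBiT knocked into endogenous HLA-B*08:01 were stimulated with 4.0 ng/ml IFN-beta and given compounds in a 7-point, 1:4.3 titration from 46 uM final; after 24 hrs, lytic HiBiT luminescence was read.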

[5] = qHTS to identify inhibitors of the type 1 interferon - major histocompatibility complex class I in skeletal muscle: primary screen against the NCATS Pharmaceutical Collection (AID 1347407);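 further: luminescence of HiBiT knocked into endogenous HLA-B as interferon-induced MHC class I level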; further: potency means the concentration at half of the fitted maximal effect
Procedure, shortened: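 Compounds […] were added to CRISPR-engineered HLA-B-HiBiT C25cl48 human myoblasts with 4.0 ng/ml IFN-beta. After 24 hrs at 37 C, cells were lysed and HiBiT luminescence measured.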

[6] = test system: Zika virus NS2B-NS3 protease; assay: Primary screen GU AMC qHTS for Zika virus inhibitors (AID 1347154);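 further: 0% = no-inhibitor control and -100% = no-enzyme control; nearly all actives have a fitted effect of over 70% in size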
Procedure, shortened: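 Unlinked Zika NS2B hydrophilic domain/NS3 protease domain noncovalent complex (25 nM final) in 10 mM Tris-HCl pH 8.0, 0.01% Tween 20, with AMC peptide substrate. Fluorescence (ex 340, em 450 nm) change over 15 min, room temperature; percent inhibition fitted to 4-parameter Hill equation.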

[7] = test system: Zika virus NS2B-NS3 protease (linked construct); assay: Confirmatory screen NINDS AMC qHTS for Zika virus inhibitors (AID 1347152);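 further: top concentration of the series differs between compounds; 0% = no-inhibitor control and -100% = no-enzyme control; nearly all actives have a fitted effect of over 70% in size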
Procedure, shortened: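 IC50s from 4-parameter Hill fits of percent inhibition, based on AMC fluorescence gain (340/450 nm) over 15 min with 10 microM Bz-Nle-KRR-AMC. Enzyme: 1 nM linked NS2B-NS3 in Tris-HCl pH 8.0; 15-min compound preincubation.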

[8] = test system: Zika virus NS2B-NS3 protease (unlinked complex); assay: Confirmatory screen GU AMC qHTS for Zika virus inhibitors (AID 1347153);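 further: percent inhibition with 0% = no inhibitor control and 100% = no enzyme control; nearly all actives have a fitted effect of over 70% in size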
Procedure, shortened: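 Unlinked NS2B-NS3 complex (25 nM) in 10 mM Tris-HCl pH 8.0, 0.01% Tween 20 preincubated 15 min with compound, then 10 microM Bz-Nle-KRR-AMC (Km 18.3 µM). Fluorescence change over 15 min, normalized, Hill-fitted.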

[9] = Confirmatory screen NINDS Rhodamine qHTS for Zika virus inhibitors (AID 1347161);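 further: purified Zika NS2B-NS3 protease with linked NS2B cofactor domain and Rhodamine110 peptide substrate; series mostly up to about 110 µM; plate controls were no-inhibitor control for no effect and no-enzyme control for full effect; nearly all actives have a fitted effect of over 60% in size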
Procedure, shortened: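 Single-chain NS2B-NS3 protease, 25 nM, pH 8.0; compounds preincubated 15 min. Activity: Rhodamine110 release from 1.5 microM substrate over 15 min, room temperature, data fitted to 4-parameter Hill.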

[10] = Vero cells viability qHTS for Zika virus inhibitors (AID 1347167); further: on the % scale 0 is the no-effect control and ±100 the full control effect
Procedure, shortened: (§1)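 Counter-screen for cytotoxicity of hits from NS2B-NS3 protease qHTS. Overnight-attached cells (2.5 x 10^5 cells/mL, DMEM/4% FBS) were dosed in titration, incubated 24 to 48 hours, then assayed by CellTiter Glo.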

[11] = HepG2 cells viability qHTS for Zika virus inhibitors (AID 1347168); further: on the % scale 0 is the no-effect control and ±100 the full control effect
Procedure, shortened: as §1

OC(CCN1CCCCC1)(c1ccccc1)C1CCCCC1 (stereo unspecified)
inactive: Potency [1] | Potency [2] | Potency [3] | Potency [4] | Potency [5]

COC(=O)C1=C(C)NC(C)=C(C(=O)OC(C)(C)CN(C)CCC(c2ccccc2)c2ccccc2)C1c1cccc([N+](=O)[O-])c1 (stereo unspecified)
inactive: Potency [1] | Potency [3]

C=CCc1ccccc1OCC(O)CNC(C)C (stereo unspecified)
inactive: Potency [1] | Potency [2] | outcome [6] | Potency [4] | Potency [5]

CCN1CCC[C@H]1CNC(=O)c1c(O)c(Cl)cc(Cl)c1OC
inactive: outcome [6] | Potency [4] | Potency [5]
active: Potency [1] 50.1 µM

CCCOc1ccccc1-c1nc2n[nH]nc2c(=O)[nH]1
inactive: Potency [1] | Potency [2] | outcome [6] | Potency [4] | Potency [5]

Cc1ccc(Cl)c(Nc2ccccc2C(=O)O)c1Cl
inactive: Potency [1] | outcome [6] | Potency [3] | Potency [4] | Potency [5]

COC(=O)C1=C(C)NC(C)=C(C(=O)OCCN(C)Cc2ccccc2)C1c1cccc([N+](=O)[O-])c1 (stereo unspecified)
inactive: Potency [1] | Potency [2] | outcome [6] | Potency [5]

OCCN1CCN(CC/C=C2/c3ccccc3Sc3ccc(C(F)(F)F)cc32)CC1
inactive: Potency [2] | outcome [6] | Potency [3] | Potency [4]

CCCCCCCC/C=C\CCCCCCCC(=O)NCc1ccc(O)c(OC)c1
inactive: Potency [1] | outcome [6] | Potency [3] | Potency [4] | Potency [5]

NC(=O)c1cn(Cc2c(F)cccc2F)nn1
inactive: Potency [1] | Potency [2] | outcome [6] | Potency [4] | Potency [5]

O=C(CCNNC(=O)c1ccncc1)NCc1ccccc1
inactive: Potency [1] | Potency [2] | outcome [6] | Potency [4] | Potency [5]

CN=C(NC#N)NCCSCc1nc[nH]c1C
inactive: Potency [1] | Potency [2] | outcome [6] | Potency [4] | Potency [5]

O=C1NCN(c2ccccc2)C12CCN(CCCC(c1ccc(F)cc1)c1ccc(F)cc1)CC2
inactive: Potency [1] | Potency [2] | Potency [3]
active: Potency [5] 18.7 µM

CN(C)CCCN1c2ccccc2Sc2ccccc21
active: Potency [1] 44.7 µM
inactive: Potency [2] | outcome [6] | Potency [4] | Potency [5]

CC(=O)OCC1=C(C(=O)O)N2C(=O)[C@@H](NC(=O)Cc3cccs3)[C@H]2SC1
inactive: Potency [1] | Potency [2] | outcome [6] | Potency [4] | Potency [5]

CN(C(=O)CCCOc1ccc2[nH]c(=O)ccc2c1)C1CCCCC1
active: Potency [1] 79.4 µM | Potency [2] 26.7 µM
inactive: Potency [4] | Potency [5]

c1cc(CN2CCCCC2)cc(OCCCNc2nc3ccccc3s2)c1
inactive: Potency [2] | outcome [6] | Potency [4] | Potency [5]
active: Potency [1] 22.4 µM

NC(=O)c1ncn([C@@H]2O[C@H](CO)[C@@H](O)[C@H]2O)c1O
inactive: Potency [1] | Potency [2] | outcome [6] | Potency [4] | Potency [5]

COCCOC(=O)C1=C(C)NC(C)=C(C(=O)OC(C)C)C1c1cccc([N+](=O)[O-])c1 (stereo unspecified)
inactive: Potency [1] | outcome [6] | Potency [3] | Potency [5]

CC(C)COCC(CN(Cc1ccccc1)c1ccccc1)N1CCCC1 (stereo unspecified)
active: Potency [1] 50.1 µM
inactive: Potency [2] | outcome [6] | Potency [4] | Potency [5]

Brc1c(NC2=NCCN2)ccc2nccnc12
inactive: Potency [2] | outcome [6] | Potency [4] | Potency [5]
active: Potency [1] 50.1 µM

COCC(=O)O[C@]1(CCN(C)CCCc2nc3ccccc3[nH]2)CCc2cc(F)ccc2[C@@H]1C(C)C
inactive: Potency [2] | outcome [6]

Cc1nc2sccn2c(=O)c1CCN1CCC(=C(c2ccc(F)cc2)c2ccc(F)cc2)CC1
inactive: Potency [1] | outcome [7] | outcome [8] | outcome [6] | Potency [9] | outcome [10] | outcome [11] | Potency [4] | Potency [5]

c1ccc2c(c1)CCCC2C1=NCCN1 (stereo unspecified)
inactive: Potency [1] | Potency [2] | outcome [6] | Potency [4] | Potency [5]

CC(C)NCC(O)c1cc(O)cc(O)c1 (stereo unspecified)
inactive: Potency [2] | outcome [6] | Potency [3] | Potency [4] | Potency [5]

CCCCNc1c(C(=O)OCC)c(C)nc2c1cnn2CC
inactive: Potency [2] | outcome [6] | Potency [4] | Potency [5]

c1cnc(N2CCN(Cc3ccc4c(c3)OCO4)CC2)nc1
inactive: Potency [2] | outcome [6] | Potency [3] | Potency [4] | Potency [5]

CCO/C([O-])=N/c1c[n+](N2CCOCC2)no1
inactive: Potency [2] | outcome [6] | Potency [4] | Potency [5]

CCN(CC)CCOCCOC(=O)C1(c2ccccc2)CCCC1
inactive: Potency [2] | outcome [6] | Potency [4] | Potency [5]

O=C1CC2(CCCC2)CC(=O)N1CCCCN1CCN(c2ncccn2)CC1
inactive: Potency [2] | outcome [6] | Potency [3] | Potency [4] | Potency [5]

COc1cc2c(cc1OC)-c1cc(=Nc3c(C)cc(C)cc3C)n(C)c(=O)n1CC2
inactive: outcome [6] | Potency [3]

COc1ccc(CN(CCN(C)C)c2ccccn2)cc1
inactive: Potency [2] | outcome [6] | Potency [4] | Potency [5]

CCCCNc1ccc(C(=O)OCCN(C)C)cc1
inactive: Potency [2] | outcome [6] | Potency [4] | Potency [5]

O=C(O)CN(CCOCCOCCN(CC(=O)O)CC(=O)O)CC(=O)O
inactive: Potency [2] | activity change, negative = inhibition [6] -0.967% [at 0.59 µM] | Potency [3] | Potency [4] | activity change, negative = inhibition [5] 1.04% [at 0.727 µM]

CCn1nc(C(=O)O)c(=O)c2cc3c(cc21)OCO3
inactive: outcome [6] | Potency [3] | Potency [4] | Potency [5]

Cc1scc2c1N(C(=O)CN1CCN(C)CC1)c1ccccc1NC2=O
inactive: Potency [2] | outcome [6] | Potency [4] | Potency [5]

CCNC(=O)N1CCN(CCCC(c2ccc(F)cc2)c2ccc(F)cc2)CC1
inactive: Potency [2] | outcome [6] | Potency [4] | Potency [5]
